# Residues, ends and D or L forms follow the SMILES beside them. *: point of attachment. Cbz = O=C(OCc1ccccc1)*; Boc = CC(C)(C)OC(=O)*; CH2F = FC*
# Target: Mitogen-activated protein kinase 1 (Homo sapiens) (UniProt P28482)
# Conditions: Compound concentration 20.0 uM
# Chain of Mitogen-activated protein kinase 1 (Homo sapiens) (P28482 whole entry): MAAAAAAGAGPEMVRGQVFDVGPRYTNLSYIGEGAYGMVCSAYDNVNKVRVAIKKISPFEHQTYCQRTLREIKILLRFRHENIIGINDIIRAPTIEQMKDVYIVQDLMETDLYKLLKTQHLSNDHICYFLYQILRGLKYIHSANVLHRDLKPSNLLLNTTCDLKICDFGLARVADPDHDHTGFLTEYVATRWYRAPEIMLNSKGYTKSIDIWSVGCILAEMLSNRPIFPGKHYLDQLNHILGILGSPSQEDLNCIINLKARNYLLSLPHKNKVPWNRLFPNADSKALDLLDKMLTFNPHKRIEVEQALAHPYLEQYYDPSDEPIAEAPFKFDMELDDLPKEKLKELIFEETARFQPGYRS
row,SMILES,ΔTm
1,CCn1c(=S)[nH]c2cc3c(NCc4ccccc4N4CCC(CO)CC4)ncnc3cc21,0.17 °C
2,COc1cc2c(cc1OC)[C@H]1C[C@@H](O)[C@H](CC(C)C)CN1CC2,0.59 °C
3,C=CCn1c(N[C@@H]2C[C@H](c3ccc(OCc4ccccc4)cc3)CN(C)C2)nc2cc[nH]c2c1=O,0.13 °C
4,CC(C)[C@H](NC(=O)[C@H](CCC(=O)O)NC(=O)[C@H](C)NC(=O)OC(C)(C)C)C(=O)N[C@H](C=O)CC(=O)O (Boc-AEVD-aldehyde),-0.49 °C
5,Cc1cnc(-c2ccccc2C(C)C)nc1NCc1ccc(-n2ccnn2)cc1,0.55 °C
6,O=C(c1ccc2c(ccn2-c2ccc(F)cc2)c1)N1CC(N2CCN(C(=O)c3nccs3)CC2)C1,0 °C
7,Cc1c(Nc2ccc(S(=O)(=O)N3CCN(C)CC3)cc2F)nc2ccc(-c3cnn(C4CC4)c3)cn2c1=O,0.06 °C
8,CC(=O)Nc1ccc(C(=O)Nc2ccc(F)cc2N)cc1,-0.66 °C
9,CCCCCCCCCCCCCCCCNNC(=O)c1cccs1,0.48 °C
10,CCNC(=O)NCCSC[C@H]1O[C@@H](n2cnc3c(N)ncnc32)[C@H](O)[C@@H]1O,-1.34 °C
11,CNc1cc(-c2cccc(Cl)c2Cl)nc(N)n1,0.22 °C
12,CCNC(=O)/C=C/c1cccc(Br)c1,-0.04 °C
13,O=C(c1cc(Cc2n[nH]c(=O)c3ccccc23)ccc1F)N1CCN(C(=O)C2CC2)CC1,0.4 °C
14,CCCOC(=O)N1CCN(C(=O)c2ccc3c(Cl)cc(-c4ccc(C5(N)CC5)cc4)nc3c2)C[C@H]1C,-7.2 °C
15,CC(C)C[C@@H](C=O)NC(=O)[C@@H](NS(=O)(=O)c1ccc(F)cc1)C(C)C,0.01 °C
16,CC(C)NCC(O)COC(Cn1c2ccccc2c2ccccc21)Cn1c2ccccc2c2ccccc21 (stereo not drawn),-15 °C
17,COc1ccc(-c2c(-c3ccc(C#N)c(F)c3)nc(N3CCC(N)CC3)n(C)c2=O)cc1F,0.2 °C
18,Cc1noc2c1-c1ccccc1C(c1ccc(Cl)cc1)=N[C@H]2CC(N)=O,0.12 °C
19,Cc1ncc(Cl)cc1NCc1ccc(C(=O)N[C@@H](CC2CCCC2)C(=O)NC2CC2)s1,-3.12 °C
20,O=C(NO)c1cccc(C(=O)NCCc2ccccc2)c1,0.15 °C

row,SMILES,ΔTm
1,N#Cc1c(N)[nH]c2cc(/C=C/c3cccc(F)c3)ccc12,1.9 °C
2,O=C(O)CCNc1cc(N2CCc3ccccc3CC2)nc(-c2ccccn2)n1,-0.2 °C
3,CN1CCN(c2cc(C(=O)Nc3ncc(SCc4cccc(C(F)(F)F)c4)s3)ccn2)CC1,-0.59 °C
4,CC1=NN(c2ccc(C(=O)O)cc2)C(=O)/C1=C/c1ccc(-c2cc(C)c(C)cc2[N+](=O)[O-])o1,0.41 °C
5,CC(C)(C)NS(=O)(=O)c1cccc2c(NC(=O)[C@H](Cc3ccccc3)NC(=O)C3CCCCC3)cccc12,-10.5 °C
6,CC(=O)N1CCC(c2ccc(C(=O)NC(=N)N)cc2C(F)(F)F)CC1,0.47 °C
7,O=C(NO)c1cnc(NC2(c3ccccc3)CC2)nc1,-0.3 °C
8,CC(C)c1cnc(CSc2cnc(NC(=O)C3CCNCC3)s2)o1,-0.12 °C
9,O=C(O)CCNC(=S)NCCCC[C@H](NS(=O)(=O)c1cccc(F)c1)C(=O)N[C@@H](Cc1c[nH]c2ccccc12)C(=O)NC1CCC1,0.22 °C
10,CNCC[C@@H](Oc1ccccc1C)c1ccccc1,0.18 °C
11,CCN(C(=O)c1cc(F)ccc1Oc1cncnc1N1CC2(CCN(C[C@H]3CC[C@H](NS(=O)(=O)CC)CC3)CC2)C1)C(C)C,0.48 °C
12,Cc1ccc2c(c1)nc(/C=C/c1cccc3cccnc13)n2-c1cccc(OCCCN2CCN(C)CC2)c1,0.14 °C
13,CN1Cc2c(Cl)cc(Cl)cc2[C@H](c2cccc(S(=O)(=O)NCCOCCOCCNC(=O)NCCCCNC(=O)NCCOCCOCCNS(=O)(=O)c3cccc([C@@H]4CN(C)Cc5c(Cl)cc(Cl)cc54)c3)c2)C1,0 °C
14,C[C@H](NC(=O)[C@H](Cc1ccccc1)NC(=O)OCc1ccccc1)C(=O)CF,-0.19 °C
15,Cc1cc(C)nc(SCC(=O)Nc2ncc(Cc3cccc(OCc4cn(Cc5ccccc5)nn4)c3)s2)n1,0.65 °C
16,COC(=O)CC(NC(=O)C(C)NC(=O)C(NC(=O)C(CC(=O)OC)NC(=O)C(NC(=O)OCc1ccccc1)C(C)C)C(C)C)C(=O)CF (stereo not drawn) (Cbz-VD(OMe)VAD(OMe)-CH2F; configuration not given here),0.29 °C
17,CC1C(C#N)=C(N)OC2=C1C(=O)CC(c1cccc3ccccc13)C2 (stereo not drawn),-2.01 °C
18,Cc1ccc(C(=O)Nc2ccc(S(=O)(=O)O)c3cc(S(=O)(=O)O)cc(S(=O)(=O)O)c23)cc1NC(=O)c1cccc(NC(=O)Nc2cccc(C(=O)Nc3cc(C(=O)Nc4ccc(S(=O)(=O)O)c5cc(S(=O)(=O)O)cc(S(=O)(=O)O)c45)ccc3C)c2)c1,-0.68 °C
19,CN1C[C@@H]2[C@H](C1)[C@H]2CN(Cc1ccc(F)c(Cl)c1)C(=O)c1cn(C)cn1,0.19 °C

# Target: T1, Aurora kinase A (Homo sapiens) (UniProt O14965)
# T1 sequence (whole entry): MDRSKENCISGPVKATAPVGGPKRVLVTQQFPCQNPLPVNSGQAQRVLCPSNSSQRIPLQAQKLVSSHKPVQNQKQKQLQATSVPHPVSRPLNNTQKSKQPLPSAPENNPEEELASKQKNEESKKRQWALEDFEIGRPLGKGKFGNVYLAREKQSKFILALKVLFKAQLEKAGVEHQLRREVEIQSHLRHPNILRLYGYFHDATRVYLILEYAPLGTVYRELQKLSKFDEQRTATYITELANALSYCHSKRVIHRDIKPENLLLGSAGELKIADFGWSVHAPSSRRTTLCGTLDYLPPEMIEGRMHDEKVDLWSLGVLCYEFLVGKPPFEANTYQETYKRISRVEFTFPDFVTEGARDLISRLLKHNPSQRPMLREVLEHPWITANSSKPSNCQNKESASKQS
# Conditions: Compound concentration 20.0 uM
row,SMILES,ΔTm
1,CCn1c(=S)[nH]c2cc3c(NCc4ccccc4N4CCC(CO)CC4)ncnc3cc21,-1.92 °C
2,COc1cc2c(cc1OC)[C@H]1C[C@@H](O)[C@H](CC(C)C)CN1CC2,-0.72 °C
3,C=CCn1c(N[C@@H]2C[C@H](c3ccc(OCc4ccccc4)cc3)CN(C)C2)nc2cc[nH]c2c1=O,-1.6 °C
4,CC(C)[C@H](NC(=O)[C@H](CCC(=O)O)NC(=O)[C@H](C)NC(=O)OC(C)(C)C)C(=O)N[C@H](C=O)CC(=O)O (Boc-AEVD-aldehyde),-1.35 °C
5,Cc1cnc(-c2ccccc2C(C)C)nc1NCc1ccc(-n2ccnn2)cc1,-2.6 °C
6,O=C(c1ccc2c(ccn2-c2ccc(F)cc2)c1)N1CC(N2CCN(C(=O)c3nccs3)CC2)C1,-3.69 °C
7,Cc1c(Nc2ccc(S(=O)(=O)N3CCN(C)CC3)cc2F)nc2ccc(-c3cnn(C4CC4)c3)cn2c1=O,-1.87 °C
8,CC(=O)Nc1ccc(C(=O)Nc2ccc(F)cc2N)cc1,-2.46 °C
9,CCCCCCCCCCCCCCCCNNC(=O)c1cccs1,-0.52 °C
10,CCNC(=O)NCCSC[C@H]1O[C@@H](n2cnc3c(N)ncnc32)[C@H](O)[C@@H]1O,-0.19 °C
11,CNc1cc(-c2cccc(Cl)c2Cl)nc(N)n1,-2.02 °C
12,CCNC(=O)/C=C/c1cccc(Br)c1,-2.22 °C
13,O=C(c1cc(Cc2n[nH]c(=O)c3ccccc23)ccc1F)N1CCN(C(=O)C2CC2)CC1,-2.14 °C
14,CCCOC(=O)N1CCN(C(=O)c2ccc3c(Cl)cc(-c4ccc(C5(N)CC5)cc4)nc3c2)C[C@H]1C,0.93 °C
15,CC(C)C[C@@H](C=O)NC(=O)[C@@H](NS(=O)(=O)c1ccc(F)cc1)C(C)C,-1.2 °C
16,CC(C)NCC(O)COC(Cn1c2ccccc2c2ccccc21)Cn1c2ccccc2c2ccccc21 (stereo not drawn),-0.78 °C
17,COc1ccc(-c2c(-c3ccc(C#N)c(F)c3)nc(N3CCC(N)CC3)n(C)c2=O)cc1F,-2.24 °C
18,Cc1noc2c1-c1ccccc1C(c1ccc(Cl)cc1)=N[C@H]2CC(N)=O,-2.42 °C
19,Cc1ncc(Cl)cc1NCc1ccc(C(=O)N[C@@H](CC2CCCC2)C(=O)NC2CC2)s1,7.63 °C
20,O=C(NO)c1cccc(C(=O)NCCc2ccccc2)c1,-0.23 °C

row,SMILES,ΔTm
1,N#Cc1c(N)[nH]c2cc(/C=C/c3cccc(F)c3)ccc12,0.33 °C
2,O=C(O)CCNc1cc(N2CCc3ccccc3CC2)nc(-c2ccccn2)n1,-1.3 °C
3,CN1CCN(c2cc(C(=O)Nc3ncc(SCc4cccc(C(F)(F)F)c4)s3)ccn2)CC1,0 °C
4,CC1=NN(c2ccc(C(=O)O)cc2)C(=O)/C1=C/c1ccc(-c2cc(C)c(C)cc2[N+](=O)[O-])o1,-0.94 °C
5,CC(C)(C)NS(=O)(=O)c1cccc2c(NC(=O)[C@H](Cc3ccccc3)NC(=O)C3CCCCC3)cccc12,-2.29 °C
6,CC(=O)N1CCC(c2ccc(C(=O)NC(=N)N)cc2C(F)(F)F)CC1,-0.69 °C
7,O=C(NO)c1cnc(NC2(c3ccccc3)CC2)nc1,-0.41 °C
8,CC(C)c1cnc(CSc2cnc(NC(=O)C3CCNCC3)s2)o1,3.08 °C
9,O=C(O)CCNC(=S)NCCCC[C@H](NS(=O)(=O)c1cccc(F)c1)C(=O)N[C@@H](Cc1c[nH]c2ccccc12)C(=O)NC1CCC1,-2.13 °C
10,CNCC[C@@H](Oc1ccccc1C)c1ccccc1,-1.68 °C
11,CCN(C(=O)c1cc(F)ccc1Oc1cncnc1N1CC2(CCN(C[C@H]3CC[C@H](NS(=O)(=O)CC)CC3)CC2)C1)C(C)C,-2.26 °C
12,Cc1ccc2c(c1)nc(/C=C/c1cccc3cccnc13)n2-c1cccc(OCCCN2CCN(C)CC2)c1,-2.49 °C
13,CN1Cc2c(Cl)cc(Cl)cc2[C@H](c2cccc(S(=O)(=O)NCCOCCOCCNC(=O)NCCCCNC(=O)NCCOCCOCCNS(=O)(=O)c3cccc([C@@H]4CN(C)Cc5c(Cl)cc(Cl)cc54)c3)c2)C1,-2.14 °C
14,C[C@H](NC(=O)[C@H](Cc1ccccc1)NC(=O)OCc1ccccc1)C(=O)CF,-0.86 °C
15,Cc1cc(C)nc(SCC(=O)Nc2ncc(Cc3cccc(OCc4cn(Cc5ccccc5)nn4)c3)s2)n1,-2.36 °C
16,COC(=O)CC(NC(=O)C(C)NC(=O)C(NC(=O)C(CC(=O)OC)NC(=O)C(NC(=O)OCc1ccccc1)C(C)C)C(C)C)C(=O)CF (stereo not drawn) (Cbz-VD(OMe)VAD(OMe)-CH2F; configuration not given here),-1.87 °C
17,CC1C(C#N)=C(N)OC2=C1C(=O)CC(c1cccc3ccccc13)C2 (stereo not drawn),-0.97 °C
18,Cc1ccc(C(=O)Nc2ccc(S(=O)(=O)O)c3cc(S(=O)(=O)O)cc(S(=O)(=O)O)c23)cc1NC(=O)c1cccc(NC(=O)Nc2cccc(C(=O)Nc3cc(C(=O)Nc4ccc(S(=O)(=O)O)c5cc(S(=O)(=O)O)cc(S(=O)(=O)O)c45)ccc3C)c2)c1,0 °C
19,CN1C[C@@H]2[C@H](C1)[C@H]2CN(Cc1ccc(F)c(Cl)c1)C(=O)c1cn(C)cn1,-1.34 °C

# Source: ChEMBL document CHEMBL5724796, “Tm Shift (DSF) assay results for EUbOPEN Chemogenomics Library” (2024)
